# Source: PubChem BioAssay (SRMLSC)
# DPM-DC inhibit = blocks S. pneumoniae diphosphomevalonate decarboxylase. purified DPM-DC, PK/LDH coupled NADH fluorescence. calls only at 10 µM. 65,000 compounds, 0.49% hits. AID 556;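 active = the 320 compounds with the highest percent inhibition in the single-dose primary screen, excluding strongly autofluorescent ones, cut at about 32% in these data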;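 note: kinetic rate of NADH fluorescence loss reporting ADP formed by the decarboxylase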
# Spn PMK inh = blocks S. pneumoniae phosphomevalonate kinase. inhibition, % at 10 µM. purified PMK, PK/LDH-coupled NADH absorbance 340 nm. 65,000 compounds, 0.49% hits;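 active = top-ranked compounds by inhibition in the single 10 µM screen, taking a fixed number of the strongest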;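 note: 0% = full reaction with DMSO carrier and 100% = background rate without enzyme reaction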
# Abs 340nm = compounds absorbing at 340 nm. fold change at 10 µM. 65,000 tested, under 10 active. compound absorbance at 340 nm, fold over control;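 active = at 10 µM dose, initial 340 nm absorbance at least 2 fold that of control wells; inactive = change under 2 fold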;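 note: initial absorbance extrapolated from kinetic A340 decline of NADH oxidation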
# NADH coupling = inhibition of NAD/NADH coupling enzymes, library profiling. coupled PK/LDH NADH assays, four targets. IC50, µM (highest dose often 10 µM), for the others: at the highest dose inhibition. 65,000 compounds, 0.02% hits. AID 774;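 active = single-dose screening hits from any of four coupled enzyme assays that gave an IC50 when retested across doses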;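 note: the DPM-DC format reads NADH fluorescence rather than 340 nm absorbance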
# Spn MK inh = S. pneumoniae mevalonate kinase inhibition. purified MK, PK/LDH-coupled NADH absorbance 340 nm. inhibition, % at 10 µM. 65,000 compounds, 0.48% hits;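 active = ranked among the strongest by inhibition in the single 10 µM screen, a fixed top-ranked set picked for dose follow-up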
# Autofluor 339 = intrinsic fluorescence of library compounds, ex339/em460 – biochemical, MLSMR library, data from DPM-DC assay, artefact control, profiling panel. compound autofluorescence, ex339/em460 nm, NADH buffer; stronger effect = higher value; 1 = no-compound wells, NADH background. fluorescence fold increase at 10 µM. 65,000 compounds, 5.5% hits;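 active = at 10 µM, mean starting fluorescence two-fold or more over control wells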;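 note: signal is the first read of a kinetic run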
# Numbers without * were called inactive; i = inactive; . = no result shown; + = active, no number. A selection: hits, their analogues and other compounds. The true share with any hit is near 6.8%.
SMILES,DPM-DC inhibit,Spn PMK inh,Abs 340nm,NADH coupling,Spn MK inh,Autofluor 339
Cc1cc(Cl)ccc1OC(C)C(=O)O (stereo not drawn),i,5.0,0.98,3.0%,4.0,1.17
COC(=O)C(C)Oc1cc(C)cc2oc(=O)c3c(c12)CCC3 (stereo not drawn),.,7.0,0.99,7.0%,6.0,3.83*
c1ccc2c(CN3CCCCCCC3)c[nH]c2c1,i,12.0,1.05,20.0%,48.0*,1.06
COc1ccc(Cn2c(N)c(C(=O)NCc3ccco3)c3nc4ccccc4nc32)cc1,.,2.0,1.05,1.0%,0.0,4.89*
Cn1nc(N)c2c1N=P(N1CCOCC1)(N1CCOCC1)N=C2c1ccccc1,i,0.0,1.06,1.0%,3.0,1.11
CC(C)[C@H]1C(=O)N2CCC[C@H]2[C@]2(O)O[C@](NC(=O)[C@@H]3C=C4c5cccc6[nH]cc(c56)C[C@H]4N(C)C3)(C(C)C)C(=O)N12,i,0.0,0.98,7.0%,9.0,2.35*
O=C1C2CCCN2C(c2ccncc2)N1c1ccc(Cl)c(Cl)c1 (stereo not drawn),i,8.0,1.01,3.0%,0.0,1.08
Cn1c2ccccc2c2c(C(=O)N3CCC4(CC3)OCCO4)cn(C3CCCCC3)c(=O)c21,.,19.0,1.06,10.0%,1.0,2.12*
COCCOC(=O)c1c(N)n(Cc2ccccc2)c2nc3ccccc3nc12,.,12.0,1.08,11.0%,10.0,3.88*
COc1cc(C2NCc3ccccc3-n3cccc32)ccc1O (stereo not drawn),i,5.0,1,3.0%,2.0,0.98
Cc1cc(OCC(=O)OC(C)C)c2c3c(c(=O)oc2c1)CCCC3,i,0.0,1.04,1.0%,0.0,1.55
COc1cc2[nH]c(=O)n(-c3cccc(Cl)c3)c(=O)c2cc1OC,i,0.0,1.07,2.0%,1.0,1.64
CC(C)Cn1cc(C(=O)N2CCC3(CC2)OCCO3)c2c3ccccc3n(C)c2c1=O,.,14.0,1.03,11.0%,8.0,4.29*
CC(C)Cc1[nH]c(=O)c(C#N)c2c1CCC2,.,4.0,1.06,5.0%,6.0,2.31*
COc1ccccc1N1CCN(Cc2ccccc2F)CC1,i,0.0,1.05,17.0%,51.0*,1.01
O=C(c1cc2c(s1)-c1ccccc1OC2)N1CCC2(CC1)OCCO2,.,6.0,1.08,3.0%,0.0,5.07*
CC(C)CCn1c(N)c(C(=O)OCC2CCCO2)c2nc3ccccc3nc21 (stereo not drawn),.,1.0,1.05,2.0%,2.0,3.96*
CC(=O)[C@@]1(O)CC[C@H]2[C@@H]3CC=C4C[C@@H](O)CC[C@]4(C)[C@H]3CC[C@@]21C,i,5.0,0.97,2.0%,1.0,1.03
CCCCOCCCn1c(N)c(C(=O)OCCOC)c2nc3ccccc3nc21,.,5.0,1.07,9.0%,12.0,2.33*
Cn1cc(C(=O)N2CCC3(CC2)OCCO3)c2c3ccccc3n(C)c2c1=O,i,9.0,1.07,11.0%,1.0,3.37*
COC(=O)C(C)Oc1cc(C)cc2oc(=O)c3c(c12)CCCC3 (stereo not drawn),.,8.0,1.04,7.0%,6.0,3.73*
CCC(C)N1C(=O)NC(=O)C2(Cc3c(ccc4ccccc34)N(C)C2)C1=O (stereo not drawn),i,6.0,1,3.0%,2.0,1.18
Cc1cccc(-n2c(CN3C(=O)c4ccccc4C3=O)nc3ccccc3c2=O)n1,i,2.0,1.05,1.0%,0.0,1.07
Cn1c(C(=O)N2CCC3(CC2)OCCO3)cc2c(=O)n(C)c3ccccc3c21,i,14.0,1.01,2.0%,0.0,1.06
COc1ccc(C(CC(=O)N2CCC3(CC2)OCCO3)NS(=O)(=O)c2ccc(F)cc2)cc1 (stereo not drawn),i,0.0,1.06,4.0%,11.0,1.07
SMILES,DPM-DC inhibit,Spn PMK inh,Abs 340nm,NADH coupling,Spn MK inh,Autofluor 339
CCCCN=Cc1c(O)n(-c2c(C)cc(C)cc2C)c(=O)[nH]c1=O,i,0.0,1.06,0.0%,0.0,1.11
O=C(O)C12C3CCCC1C32c1ccccc1 (stereo not drawn),i,0.0,1.08,2.0%,7.0,1.14
O=c1c2ccccc2nc(N2CCCC2)n1-c1ccc(Cl)cc1,i,0.0,1.02,4.0%,1.0,3.33*
Nc1c(C(=O)NCc2ccco2)c2nc3ccccc3nc2n1Cc1ccc(F)cc1,.,3.0,1.08,4.0%,4.0,2.25*
CCN(CC)CCN=C(C)c1c(O)n(-c2ccccc2OC)c(=O)[nH]c1=O,i,8.0,1.05,4.0%,1.0,1.02
Cc1nnc2ccc(N3CCN(C)CC3)nn12,i,13.0,1.03,7.0%,8.0,1.11
Cc1cccnc1NC1=NCC(C)S1 (stereo not drawn),i,5.0,1.06,2.0%,0.0,1.08
CCCCn1c(N)c(C(=O)OCC2CCCO2)c2nc3ccccc3nc21 (stereo not drawn),.,13.0,1.12,7.0%,0.0,3.85*
COCCCn1c(N)c(C(=O)NCCC(C)C)c2nc3ccccc3nc21,.,9.0,1.04,8.0%,6.0,3.74*
c1cncc(C2CC(c3cccs3)n3ncnc3N2)c1 (stereo not drawn),i,11.0,1,6.0%,6.0,1.21
COc1cc2[nH]c(=O)n(-c3ccccc3)c(=O)c2cc1OC,.,0.0,1.1,1.0%,2.0,2.1*
COc1ccccc1N1CCN(Cc2ccccc2Cl)CC1,i,0.0,1.05,16.0%,49.0*,1.09
CC(=O)N1CCC2(CC1)CC(=O)c1cc(OCC(=O)N3CCN(C)CC3)ccc1O2,.,9.0,1,5.0%,0.0,5.09*
c1ccc2c(CN3CCN(C4CCCCC4)CC3)c[nH]c2c1,i,0.0,1.01,3.0%,9.0,1.16
C[N+]12CCC(CC1)C(C#N)(N1CCOCC1)C2 (stereo not drawn),i,10.0,1.01,6.0%,7.0,1.11
CN(C)P1(N(C)C)=NC(C(F)(F)F)=NC(C(F)(F)F)=N1,i,0.0,1.02,2.0%,6.0,1.12
CCOC(=O)C(C)Oc1cc(C)cc2oc(=O)c3c(c12)CCCC3 (stereo not drawn),.,0.0,1.04,4.0%,7.0,2.13*
COC(=O)c1cc(COc2cc(C)cc3oc(=O)c4c(c23)CCC4)c(C)o1,i,0.0,1.03,4.0%,7.0,1.66
CCn1nc(-c2cccs2)nc2c(=O)n(C)c(=O)nc1-2,+,11.0,0.5,8.44µM*,63.0*,0.06
CCCCC12CNCC(C)(CNC1)C2=O,i,11.0,1.03,4.0%,0.0,1.13
Cc1cccn2c(=O)c3cc(C(=O)N4CCC5(CC4)OCCO5)n(C)c3nc12,.,12.0,1.11,10.0%,8.0,5.05*
CC1=CC(=O)C2=C(C)CC(O)C3C(C)C(=O)OC3C12 (stereo not drawn),i,2.0,0.99,3.0%,8.0,1.1
